Some test systems named below: HCT-15 colon; HT29 colon; SNB-75 CNS; SNB-19 CNS; U251 CNS; PC-3 prostate; SK-MEL-5 melanoma; UACC-62 melanoma; LOX IMVI melanoma; SK-MEL-28 melanoma; SK-MEL-2 melanoma; EKVX NSCLC; SN12C renal; UO-31 renal; TK-10 renal; ACHN renal; CAKI-1 renal; A498 renal; CCRF-CEM leukemia; MOLT-4 leukemia.
Holding throughout (assay): NCI-60 one-dose screen, 48 h (100 = growth as untreated, 0 = no growth, -100 = all killed)
Common to all, as to details: 10 µM unless noted

The panel holds about 83,000 compounds, 20% with a hit somewhere; the sample as a whole holds those more often.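 Values shown are percent growth following 48 h exposure of cells in 96-well plates to a single concentration of compound; below 10 was considered active.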 Values without a mark were called inactive. The source made the active and inactive calls.

`CC(=O)c1c(/C=C/c2ccc(C)cc2)c2ccccc2[nH]c1=O`: the growth with HCT-15 colon is 102%; in the test with HT29 colon it was 105%; with SNB-75 CNS it was 73.7%; in the test on SNB-19 CNS, 73.5%; in the test on U251 CNS it was 86%; in the test with PC-3 prostate, 81.2%. Also, the growth with SK-MEL-5 melanoma was 95.9%; in the test on UACC-62 melanoma, 80.7%; with LOX IMVI melanoma, 84.7%; with SK-MEL-28 melanoma it was 110%; in the test on SK-MEL-2 melanoma, 107%; in the test with EKVX NSCLC, 95.1%. Further, the growth in the test with SN12C renal is 83.2%; in the test on UO-31 renal it was 49.6%; in the test on TK-10 renal, 106%; in the test with ACHN renal, 91%; in the test with CAKI-1 renal it was 67.6%; in the test on A498 renal it was 81.2%. In addition, the values for the growth with CCRF-CEM leukemia and in the test with MOLT-4 leukemia were 105% and 87.1%, respectively.

In the case of `Cn1cc(-c2csc(-c3cn(C)c4ccc(F)cc34)n2)c2cnccc21`, the growth in the test with HCT-15 colon was -46.4% (active); in the test on HT29 colon it was -66.8% (active); with SNB-75 CNS, -73% (active); in the test with SNB-19 CNS it was 3.63% (active); with U251 CNS it was -89.5% (active); with PC-3 prostate, 10.5%. Also, the growth was -94.1% (active) in the test with SK-MEL-5 melanoma; -69.4% (active) in the test on UACC-62 melanoma; -90% (active) in the test on LOX IMVI melanoma; -95.9% (active) with SK-MEL-28 melanoma; 88.9% with SK-MEL-2 melanoma; -13.1% (active) in the test with EKVX NSCLC. Moreover, the growth in the test on SN12C renal is -29.9% (active); in the test on UO-31 renal, -69.7% (active); in the test on TK-10 renal, -20.2% (active); in the test with ACHN renal, -89.6% (active); with CAKI-1 renal, -43.9% (active); in the test on A498 renal, 78.3%. Besides, the growth was -11.6% (active) with CCRF-CEM leukemia and -36.1% (active) in the test with MOLT-4 leukemia.

With `CCCCC1=C(Br)C(=O)c2ncccc2C1=O`, the growth is 100% in the test with HCT-15 colon; 104% with HT29 colon; 91.9% in the test with SNB-75 CNS; 97.9% in the test on SNB-19 CNS; 95.5% in the test with U251 CNS; 90% with PC-3 prostate. The growth was 90.3% in the test on SK-MEL-5 melanoma; 93.4% with UACC-62 melanoma; 94.6% with LOX IMVI melanoma; 115% in the test with SK-MEL-28 melanoma; 111% in the test on SK-MEL-2 melanoma; 99.2% in the test on EKVX NSCLC. Besides, the growth in the test with SN12C renal was 92.7%; in the test with UO-31 renal, 87.6%; in the test on TK-10 renal, 109%; with ACHN renal, 67.4%; in the test with CAKI-1 renal, 90%; in the test on A498 renal, 99.5%. Also, the growth in the test with CCRF-CEM leukemia is 8.13% (active); in the test with MOLT-4 leukemia it was 5.83% (active).

Regarding `Oc1ccc(Cc2ccc(O)c3ncccc23)c2cccnc12`, the growth in the test with HCT-15 colon was 13.1%; in the test with HT29 colon, 57.6%; with SNB-75 CNS, 12.9%; in the test on SNB-19 CNS, 15.9%; with U251 CNS it was 6.14% (active); in the test on PC-3 prostate, 5.52% (active). In addition, the growth is -47.3% (active) with SK-MEL-5 melanoma; 1.18% (active) in the test on UACC-62 melanoma; 16.7% in the test with LOX IMVI melanoma; 30.3% in the test with SK-MEL-28 melanoma; -17.9% (active) in the test with SK-MEL-2 melanoma; 8.21% (active) in the test with EKVX NSCLC. The growth in the test on SN12C renal was 8.11% (active); in the test with UO-31 renal, 1.7% (active); in the test on TK-10 renal, -9.53% (active); with ACHN renal, -4.29% (active); in the test with CAKI-1 renal it was 16.2%; in the test on A498 renal, 5.58% (active). Further, the growth in the test with CCRF-CEM leukemia is 17.4%; with MOLT-4 leukemia it was 11.8%.

For `O=C(Nc1ncc(Cc2cc(C(F)(F)F)ccc2Cl)s1)C(=S)N1CCOCC1`, the growth in the test on HCT-15 colon is 78.6%; in the test on HT29 colon, 95.1%; with SNB-75 CNS, 86.7%; in the test with SNB-19 CNS it was 96.9%; in the test with U251 CNS it was 90.3%; in the test on PC-3 prostate, 81.3%. Further, the growth in the test with SK-MEL-5 melanoma was 96.6%; in the test with UACC-62 melanoma, 72.6%; in the test on LOX IMVI melanoma it was 90.5%; in the test with SK-MEL-28 melanoma it was 114%; with SK-MEL-2 melanoma it was 104%; in the test with EKVX NSCLC it was 83%. Also, the growth in the test on SN12C renal was 96.2%; in the test on UO-31 renal it was 69.5%; in the test with TK-10 renal, 88.5%; in the test on ACHN renal it was 99.4%; with CAKI-1 renal, 67.1%; in the test on A498 renal it was 90.3%. Moreover, the figures for the growth with CCRF-CEM leukemia and with MOLT-4 leukemia were 92.3% and 93%, respectively.

As for `Cc1ccc(C23CCC(=O)N2CCc2cncn23)cc1` (stereo not given), the growth with HCT-15 colon was 98.9%; in the test with HT29 colon it was 98.3%; in the test with SNB-75 CNS it was 111%; in the test with SNB-19 CNS, 97.7%; with U251 CNS, 97.2%; in the test with PC-3 prostate, 95%. In addition, the growth in the test on SK-MEL-5 melanoma was 98.8%; with UACC-62 melanoma, 95.8%; in the test on LOX IMVI melanoma, 105%; with SK-MEL-28 melanoma, 106%; in the test with SK-MEL-2 melanoma, 107%; in the test on EKVX NSCLC, 104%. Also, the growth in the test with SN12C renal is 99%; in the test on UO-31 renal, 96.8%; with TK-10 renal it was 91.7%; with ACHN renal it was 105%; in the test on CAKI-1 renal, 107%; in the test with A498 renal it was 96.8%. Also, the values for the growth with CCRF-CEM leukemia and with MOLT-4 leukemia were 95.1% and 104%, respectively.

Take `CCN1C(=O)N(CC)C2C1NN=c1s/c(=C3\C(=O)N(C)c4ccccc43)c(=O)n12` (stereo not given): the growth in the test on HCT-15 colon is 22.2%; in the test with HT29 colon it was 11.5%; with SNB-75 CNS, -10.8% (active); with SNB-19 CNS, 37.2%; in the test on U251 CNS it was 34.9%; in the test with PC-3 prostate, 35%. The growth is 32.8% in the test with SK-MEL-5 melanoma; 29.1% in the test on UACC-62 melanoma; 47.7% in the test with LOX IMVI melanoma; 52.6% with SK-MEL-28 melanoma; 60.3% in the test with SK-MEL-2 melanoma; 57.8% in the test on EKVX NSCLC. The growth in the test with SN12C renal was 36.9%; in the test with UO-31 renal, 43.6%; in the test with TK-10 renal, 69.8%; with ACHN renal, 40.9%; in the test with CAKI-1 renal it was 42.2%; in the test with A498 renal, -26.9% (active). Moreover, the growth is 30.8% in the test with CCRF-CEM leukemia and 45.1% in the test with MOLT-4 leukemia.

As to `COc1cc(C2=Nc3c(N)nc(N)nc3NC(c3cccc(Nc4ccnc5cc(C(F)(F)F)ccc45)c3)C2)cc(OC)c1OC` (stereo not given), the growth is 58% with HCT-15 colon; 45.5% with HT29 colon; 68.9% in the test on SNB-75 CNS; 78.2% with SNB-19 CNS; 61% with U251 CNS; 58.5% with PC-3 prostate. Further, the growth in the test on SK-MEL-5 melanoma was 64.1%; with UACC-62 melanoma, 87.2%; in the test on LOX IMVI melanoma it was 66%; in the test on SK-MEL-28 melanoma, 101%; with SK-MEL-2 melanoma it was 88%; in the test on EKVX NSCLC, 66%. In addition, the growth in the test with SN12C renal was 73%; with UO-31 renal, 51.8%; with TK-10 renal it was 108%; in the test on ACHN renal it was 96.8%; in the test on CAKI-1 renal, 58.6%; in the test on A498 renal it was 79.8%. Also, the growth in the test on CCRF-CEM leukemia is 51.7%; in the test with MOLT-4 leukemia, 19.2%.
